Hits are enriched below; roughly 10% of the tested compounds scored in any of these assays.
G9a block = blocks human histone lysine methyltransferase G9a. Potency, µM (doses to about 102 µM), inactives show top-dose activity, negative = inhibition, hits mostly inhibitors. AID 504332. Q96KQ7. 8.8% of 350,000 active. G9a H3K9 monomethylation, AlphaScreen, 2 h; also: % is scaled to controls: 0 for no effect and ±100 for the full control effect; nearly all actives have a fitted effect of over 75% in size
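Using a bead-based AlphaScreen, monomethylated H3K9 product from 2 h room-temperature reactions (G9a 20 nM, peptide 500 nM, SAM 20 uM) was detected with 0.5 ug/mL rabbit anti-H3K9me1 antibody.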
JMJD2A Tudor = inhibitors of human JMJD2A Tudor domain; AlphaScreen JMJD2A-Tudor / H3K4me3 peptide binding; Potency, µM (series often up to 114 µM), inactives show top-dose activity change, negative = inhibition, usual class: inhibitors; 4.4% of 390,000 active; also: % is scaled to controls: 0 for no effect and ±100 for the full control effect; nearly all actives have a fitted effect of over 50% in size
Target sequence (O75164 whole entry, looked up, the tested form may be a part): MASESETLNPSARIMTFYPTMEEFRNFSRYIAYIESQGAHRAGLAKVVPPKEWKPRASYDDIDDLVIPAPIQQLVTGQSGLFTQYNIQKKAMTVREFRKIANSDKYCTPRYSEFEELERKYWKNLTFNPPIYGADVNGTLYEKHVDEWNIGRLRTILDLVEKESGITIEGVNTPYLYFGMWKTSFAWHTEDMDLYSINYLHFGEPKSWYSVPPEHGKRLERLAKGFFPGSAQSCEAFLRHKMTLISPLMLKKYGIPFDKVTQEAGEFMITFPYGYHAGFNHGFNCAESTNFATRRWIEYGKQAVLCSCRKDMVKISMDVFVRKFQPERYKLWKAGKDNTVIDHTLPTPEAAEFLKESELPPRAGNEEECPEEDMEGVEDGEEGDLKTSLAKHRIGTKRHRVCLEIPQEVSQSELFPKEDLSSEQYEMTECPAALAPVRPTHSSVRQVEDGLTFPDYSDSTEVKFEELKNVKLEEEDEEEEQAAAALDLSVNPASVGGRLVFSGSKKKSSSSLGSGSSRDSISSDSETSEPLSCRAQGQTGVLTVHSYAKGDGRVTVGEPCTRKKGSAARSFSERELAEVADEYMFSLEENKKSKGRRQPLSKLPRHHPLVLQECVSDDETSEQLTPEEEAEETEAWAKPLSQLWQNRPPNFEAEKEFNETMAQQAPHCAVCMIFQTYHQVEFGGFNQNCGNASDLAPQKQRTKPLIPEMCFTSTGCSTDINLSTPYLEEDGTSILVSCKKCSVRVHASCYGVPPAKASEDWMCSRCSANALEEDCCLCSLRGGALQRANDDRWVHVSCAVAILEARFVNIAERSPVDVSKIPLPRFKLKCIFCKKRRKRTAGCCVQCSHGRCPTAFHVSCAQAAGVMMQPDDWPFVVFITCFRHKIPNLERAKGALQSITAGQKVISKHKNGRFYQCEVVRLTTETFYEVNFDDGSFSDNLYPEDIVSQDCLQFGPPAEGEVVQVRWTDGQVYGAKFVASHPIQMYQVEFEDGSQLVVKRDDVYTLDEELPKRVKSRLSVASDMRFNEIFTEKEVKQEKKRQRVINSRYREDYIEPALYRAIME
HP1b binding inh = inhibitors of HP1-beta chromodomain binding to methylated histone tails | P83916 | AlphaScreen HP1-beta / biotin-H3K9me3 peptide binding | Potency, µM (titrated, usually from 114 µM), inactives show top-dose activity change, negative = inhibition, hits mostly inhibitors | 0.56% of 390,000 active; also: nearly all actives have a fitted effect of over 70% in size
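Compound inhibition of the preformed complex between 50 nM HP1-beta and 50 nM biotinylated H3K9me3 peptide was read by AlphaScreen. Buffer was PBS pH 7.4 with 0.01% Tween-20. Incubations ran 30 min at room temperature, with 10 ug/mL donor/acceptor beads.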
BAZ2B inh = blocks human BAZ2B | Q9UIF8 | AID 504333 | 4.4% of 360,000 active | AlphaScreen BAZ2B-H3K14Ac peptide displacement | Potency, µM (doses to about 114 µM), without a hit: at the top dose activity change, negative = inhibition, most hits filed as inhibitors; also: % is scaled to controls: 0 for no effect and ±100 for the full control effect; nearly all actives have a fitted effect of over 60% in size
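BAZ2B 50 nM plus b-H3(5-23)K14Ac 50 nM, PBS pH 7.4/0.01% Tween-20, 30 min RT; compound added (max 110 uM), 30 min RT; streptavidin donor/Ni-chelate acceptor beads 10 ug/mL final, 20 min dark; AlphaScreen read.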
GLS inhibitor = blocks human kidney-isoform glutaminase activity. Potency, µM (series often up to 45.5 µM), for the others: at the highest dose activity change, negative = inhibition, actives largely listed as inhibitors. 0.21% of 410,000 active. GLS enzymatic activity, qHTS titration. O94925. AID 624170; also: % is scaled to controls: 0 for no effect and ±100 for the full control effect
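Compounds were pin-transferred onto hKGA, after which L-glutamine (1 mM solution) and a detection mix of glutamate oxidase, HRP and Amplex Red were added. Initial and 30 min RT fluorescence reads were collected.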
* = called active by the depositor; u = inconclusive; x = not tested or not shown; ! = repeats disagree; [ ] = dose if it differs, or a comment. Calls follow the shape of the dose curve; as a rule, active = well fitted curve in the direction sought with a large enough effect; inconclusive = small, poorly fitted or top-dose-only effect, or another doubt; inactive = no such curve, though single readings can be large; an effect the other way counts as inactive or inconclusive. Potency is read from the fitted curve at half-maximal effect.

SMILES | G9a block | JMJD2A Tudor | HP1b binding inh | BAZ2B inh | GLS inhibitor
O=C1C(=O)N(CCCn2ccnc2)C(c2ccccn2)/C1=C(/O)c1ccccc1 (stereo unspecified) | 50.1µM* | x | x | -7.9% | x
CCOC(=O)Cc1[nH]nc2c1C(c1cc(OC)ccc1OC)C(C#N)=C(N)O2 (stereo unspecified) | 10.5% | u | 18.4% | u | 11.1%
c1ccc2nc3ccccc3cc2c1 | 30.9%[59 µM] | x | x | x | x
CCOc1ccc(S(=O)(=O)N(C(=O)c2ccco2)c2cc3sc(=O)oc3c3ccccc23)cc1 | 1.41µM* | u | u | u | -1.5%
Cc1cccc(-c2n[nH]c(=S)n2/N=C/C=C/c2ccco2)c1 | 1.58µM* | 20µM* | u | u | -0.5%
Cc1ccc(C(=O)Nc2nc(-c3ccco3)c(-c3ccco3)s2)o1 | 14.1µM* | u | 50.1µM* | 20µM* | 7.2%
CCSc1ncc(Cl)c(C(=O)N(Cc2ccc(N(C)C)cc2)Cc2ccco2)n1 | 12.6µM* | 17.8µM* | u | 10µM* | 3.7%
CCOC(=O)c1sc(NC(=O)CN2C(=O)C3CC=CCC3C2=O)nc1C (stereo unspecified) | 6.2%[12.7 µM] | -18.1% | 10.9% | -4.8% | 6.9%
COc1ccc(N=Cc2ccccc2O)cc1 | x | -17.9% | 13.0% | x | 13.2%
O=C(Cn1cnc2sc3c(c2c1=O)CCCC3)NCC(=O)Nc1c(F)cccc1F | 38.1% | u | 5.8% | -14.5% | 3.2%
O=C(CSc1nnc(-c2ccccn2)o1)Nc1ccccc1C(F)(F)F | 70.8µM* | -17.8% | 5.4% | 50.1µM* | -5.0%
Cc1ccc(NC(=O)C(C)n2nnc3sc4c(c3c2=O)CCCC4)cc1Cl (stereo unspecified) | u | -29.2% | 41.5% | -15.5% | -4.5%
Cc1nc(S(=O)(=O)c2ccc(Cl)cc2)c(NCc2ccccc2)o1 | 44.7µM* | 1.4% | 45.3% | -5.7% | 3.2%
O=C(O)CCC(=O)c1cccc2ccccc12 | 15.1%[59 µM] | -11.8% | 31.2% | 9.4% | 1.8%
O=C(/C=C/C(=O)N1CCc2ccccc2C1)N1CCc2ccccc2C1 | -0.5%[59 µM] | -15.5% | 27.7% | -14.0% | -2.7%
Cc1ccc(C)c(CSc2ncccc2C(=O)O)c1 | 50.1µM* | -17.4% | 1.7% | -35.8% | 11.2%
O=C(O)c1ccccc1CC(CCc1ccccc1)C(=O)O (stereo unspecified) | x | 10µM* | -9.4%[57 µM] | x | -18.7%
CCOC(=O)Cc1csc(N/N=C/c2cccc([N+](=O)[O-])c2)n1 | -3.2% | -6.5% | 8.7% | -38.8% | -21.8%
CC(C)NCCCCOc1ccc(Br)cc1Cl | x | 31.6µM* | -19.8% | -2.2% | -3.7%
Cc1cc(C(=O)N2CCC(Cc3ccccc3)CC2)c(C)o1 | x | -26.7% | 4.4% | u | 0.2%
CN(C)S(=O)(=O)c1cccc(NC(=O)COC(=O)/C=C/c2ccc(Br)o2)c1 | 44.7µM* | -14.0%[11.4 µM] | u | -33.3% | -0.5%
N#C/C(=C\c1ccc(O)cc1)c1nc2ccccc2o1 | u | -34.9% | -10.5% | -29.9% | -6.6%
CCOc1ccc(OCCC(=O)N(CC(=O)Nc2ccccc2C(F)(F)F)Cc2ccco2)cc1 | 44.7µM* | -18.2% | 6.3% | 50.1µM* | -8.1%
CCOc1ccccc1C(=O)N(Cc1cc(OC)c(OC)c(OC)c1)C1CCS(=O)(=O)C1 (stereo unspecified) | 11.7%[59 µM] | -16.7% | 15.3% | 2.0% | 1.3%
CN(C)c1ccc(/C=[N+](\[O-])C(C)(C)/C=N/O)cc1 | u | 50.1µM* | 20.2% | -3.8% | 45.6%
SMILES | G9a block | JMJD2A Tudor | HP1b binding inh | BAZ2B inh | GLS inhibitor
O=C(Nc1ccc(-c2csnn2)cc1)C1CC1 | 26.3% | 5.3% | 37.7% | -12.9% | u
O=C1COc2ccc(C(=O)COC(=O)c3ccc([N+](=O)[O-])cc3Cl)cc2N1 | 39.8µM* | -25.3% | -2.3% | -34.2% | 0.4%
CCCc1[nH]nc2c1C(c1cc(OC)ccc1F)C(C#N)=C(N)O2 (stereo unspecified) | 39.8µM* | -6.6% | 10.7% | u | 6.6%
O=C1CSC(=S)N1N=Cc1ccc(Cl)s1 | x | 28.2µM* | u | x | 29.2%
CN(C)c1ccc(C(CNC(=O)c2ccc(C#N)cc2)c2c[nH]c3ccccc23)cc1 (stereo unspecified) | 10µM* | 39.8µM* | u | 20µM* | 26.5%
CC(C)c1nnc(NC(=O)CCC(=O)N2CCN(c3ccc(Cl)cc3)CC2)s1 | x | -18.3% | 18.0% | u | -3.5%
CN(CCc1cn[nH]c1)C(=O)CC1C(=O)NCCN1Cc1ccccc1C(F)(F)F (stereo unspecified) | 44.7µM* | -14.0% | 42.1% | -18.0% | 0.2%
O=C(NCCN1CCCC1)c1ccc(Cn2c(=S)[nH]c3ccc(Br)cc3c2=O)cc1 | 50.1µM* | -32.3% | 12.0% | -19.2% | -9.4%
CC1CN(C(=O)c2cc(S(=O)(=O)N3CCCC3)c(Cl)cc2Cl)CC(C)O1 (stereo unspecified) | u | -18.4% | 20.1% | 5.5% | 4.4%
COc1ccc(C(=O)Cc2ccc(F)cc2)c(OC)c1 | 32.7%[59 µM] | 7.9% | 43.6% | 27.8% | -1.4%
COc1ccc(NC(=O)C2=CC(c3ccc(C)cc3)=NS(=O)(=O)N2C)cc1 | x | u | -20.3% | u | -0.8%
O=C(NCC1CCCO1)c1ccc(COc2ccc(F)cc2)o1 (stereo unspecified) | -42.7%[12.7 µM] | -4.8% | 43.6% | -9.6% | 2.3%
O=C(O)c1ccc(N2C(=O)/C(=C/c3ccc(-c4ccc([N+](=O)[O-])cc4)o3)C=C2c2ccccc2)cc1 | 5.62µM* | 7.94µM* | 14.1µM* | 11.2µM* | u
COc1ccc(Cc2nc3ccc(C(=O)NCC4COCCO4)cc3o2)cc1 (stereo unspecified) | 18.5% | -0.7% | 20.4% | 0.1% | 6.5%
Cc1cnc(NC(=O)CCCSc2nc3ccccc3s2)s1 | -13.2% | -10.4% | 29.4% | 7.1% | 0.6%
CCOC(=O)c1cc(OC(=O)c2cccc(C)c2)n(-c2ccccc2)n1 | 28.0%[59 µM] | 1.7% | 58.6% | 5.0% | 39.1%
O=C(N/N=C\c1ccc(F)cc1)c1cc(OCC(F)(F)F)ccc1OCC(F)(F)F | 20.7%[59 µM] | -17.9% | 18.5% | 0.5% | -11.6%
O=C(Nc1cccc2nsnc12)c1ccc(-c2cccc(Cl)c2)o1 | 25.1µM* | -12.8% | 28.3% | 5.6%[57.1 µM] | 9.6%
CCOc1ccc(NC(=O)C(NS(=O)(=O)c2ccc3c(c2)CCN3C(C)=O)C(C)C)cc1 (stereo unspecified) | 2.6%[59 µM] | -21.3% | 26.9% | x | 7.6%
CC1CCCCC12NC(=O)N(CC(=O)NCCc1ccccc1)C2=O (stereo unspecified) | x | -14.5% | 14.1%[57 µM] | x | -8.1%
CCN1CCN(C(=O)c2ccc(N3CC4CC(C3)c3cccc(=O)n3C4)c([N+](=O)[O-])c2)CC1 (stereo unspecified) | 56.2µM* | -18.5% | 17.9% | -13.9% | 0.0%
Cc1cccc(/C=C/C(=O)c2cc(Br)ccc(=O)c2O)c1 | u | u | u | 44.7µM* | 23.5%

High-throughput results as filed in PubChem.
